According to PubChem BioAssay AID1159580 (chemical genetic matrix, 2015):
The campaign covered roughly 5,500 compounds. About 2,000 (36%) were called active. Inconclusive results (about 18%) are left out. Cut-off read from the data, not from the text of the source: active = normalized growth mostly below about 0.91 (no sharp cut-off); inconclusive = no clear call, values can overlap the other calls; inactive = mostly above about 0.92. The list shows a part of the results.

Experiment: chemical genetic growth profiling, strain panel (AID 1159580);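 note: tested at 20 µM; growth read once vehicle control cultures reached saturation at 30 °C; 1 = growth at the plate median or of vehicle wells; lower values mean less growth of the strain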
Conditions: growth OD
[1] = S. cerevisiae deletion strains, locus YAL013W, strain DEP1, active compounds read low
[2] = S. cerevisiae deletion strains, locus YAL040C, strain CLN3, active compounds read low
[3] = S. cerevisiae deletion strains, locus YCL061C, strain MRC1 (second series), active compounds read low
[4] = S. cerevisiae deletion strains, locus YDR150W, strain NUM1, active compounds read low
[5] = S. cerevisiae deletion strains, locus YDR363W, strain ESC2, active compounds read low
[6] = S. cerevisiae deletion strains, locus YER002W, strain NOP16, active compounds read low
[7] = S. cerevisiae deletion strains, locus YGR078C, strain PAC10, active compounds read low
[8] = S. cerevisiae deletion strains, locus YJR075W, strain HOC1, active compounds read low
[9] = S. cerevisiae deletion strains, locus YMR263W, strain SAP30, active compounds read low
[10] = S. cerevisiae deletion strains, locus YMR307W, strain GAS1, active compounds read low
[11] = S. cerevisiae deletion strains, locus YNL153C, strain GIM3, active compounds read low
[12] = S. cerevisiae deletion strains, locus YNL175C, strain NOP13, active compounds read low
[13] = S. cerevisiae deletion strains, locus YNL197C, strain WHI3, active compounds read low
[14] = S. cerevisiae deletion strains, locus YNL224C, strain SQS1, active compounds read low
[15] = S. cerevisiae deletion strains, locus YNL322C, strain KRE1, active compounds read low
[16] = S. cerevisiae deletion strains, locus YOR083W, strain WHI5 (second series), active compounds read low
[17] = S. cerevisiae deletion strains, locus YPL055C, strain LGE1, active compounds read low

Measured: normalized growth

N#CC(=C(\N)Sc1ccccc1N)/C(C#N)=C(/N)Sc1ccccc1N
inactive: [1] 0.988 | [2] 0.974 | [3] 1.01 | [4] 1.01 | [5] 1 | [6] 1 | [7] 0.99 | [8] 0.97 | [9] 1 | [10] 0.995 | [11] 0.923 | [12] 0.981 | [13] 0.971 | [14] 0.973 | [15] 0.988 | S. cerevisiae deletion strains, locus YPL241C, strain CIN2, active compounds read low 1.01
active: [16] 0.763

Cc1nc(N=Nc2cc(S(=O)(=O)O)c3cc([N+](=O)[O-])cc(S(=O)(=O)O)c3c2)c(COP(=O)(O)O)c(C=O)c1O
inactive: [1] 0.999 | [2] 1.02 | [3] 1 | [4] 0.995 | [5] 1.01 | [6] 1.02 | [7] 1 | [8] 1 | [12] 0.997 | [13] 1 | [14] 1.01 | [16] 1.01 | [17] 1.02

NC(N)=Nc1ccc(Cl)cc1
inactive: [1] 1.01 | S. cerevisiae deletion strains, locus YBR021W, strain FUR4, active compounds read low 1.01 | S. cerevisiae deletion strains, locus YBR229C, strain ROT2, active compounds read low 1.01 | S. cerevisiae deletion strains, locus YCL029C, strain bik1, active compounds read low 1 | S. cerevisiae deletion strains, locus YDL035C, strain GPR1, active compounds read low 1.02 | S. cerevisiae deletion strains, locus YDL074C, strain BRE1, active compounds read low 1.04 | S. cerevisiae deletion strains, locus YDL101C, strain DUN1, active compounds read low 1.03 | S. cerevisiae deletion strains, locus YDL134C, strain PPH21, active compounds read low 1.02 | S. cerevisiae deletion strains, locus YDL185W, strain tfp1, active compounds read low 1.01 | S. cerevisiae deletion strains, locus YDL192W, strain arf1, active compounds read low 1.01 | S. cerevisiae deletion strains, locus YDR101C, strain arx1, active compounds read low 0.99 | [4] 1.02 | S. cerevisiae deletion strains, locus YDR162C, strain NBP2, active compounds read low 1.02 | S. cerevisiae deletion strains, locus YDR318W, strain mcm21, active compounds read low 0.997 | S. cerevisiae deletion strains, locus YDR388W, active compounds read low 0.997 | S. cerevisiae deletion strains, locus YDR502C, strain sam2, active compounds read low 1 | S. cerevisiae deletion strains, locus YER110C, active compounds read low 0.996 | S. cerevisiae deletion strains, locus YER155C, strain BEM2, active compounds read low 1.01 | S. cerevisiae deletion strains, locus YER167W, strain BCK2, active compounds read low 1.03 | S. cerevisiae deletion strains, locus YGL078C, strain dbp3, active compounds read low 0.996 | S. cerevisiae deletion strains, locus YGL086W, strain mad1, active compounds read low 1 | S. cerevisiae deletion strains, locus YGL248W, strain PDE1, active compounds read low 1.01 | [7] 1.02 | S. cerevisiae deletion strains, locus YGR135W, strain pre9, active compounds read low 0.998 | S. cerevisiae deletion strains, locus YGR229C, strain SMI1, active compounds read low 1.03 | S. cerevisiae deletion strains, locus YGR252W, strain gcn5, active compounds read low 0.972 | S. cerevisiae deletion strains, locus YHR030C, strain SLT2, active compounds read low 1 | S. cerevisiae deletion strains, locus YHR079C, strain IRE1 (second series), active compounds read low 1 | S. cerevisiae deletion strains, locus YHR094C, strain hxt1, active compounds read low 0.988 | S. cerevisiae deletion strains, locus YHR129C, strain ARP1, active compounds read low 1.01 | S. cerevisiae deletion strains, locus YHR200W, strain rpn10, active compounds read low 0.999 | S. cerevisiae deletion strains, locus YIL066C, strain RNR3, active compounds read low 1.02 | S. cerevisiae deletion strains, locus YIL073C, strain SPO22, active compounds read low 1.09 | S. cerevisiae deletion strains, locus YIL125W, strain kgd1, active compounds read low 1 | S. cerevisiae deletion strains, locus YIR030C, strain dcg1, active compounds read low 0.992 | S. cerevisiae deletion strains, locus YJL095W, strain BCK1, active compounds read low 1.02 | S. cerevisiae deletion strains, locus YJL134W, strain LCB3, active compounds read low 1.01 | S. cerevisiae deletion strains, locus YJL168C, strain set2, active compounds read low 1 | S. cerevisiae deletion strains, locus YJL187C, strain SWE1 (second series), active compounds read low 1.01 | [8] 1.01 | S. cerevisiae deletion strains, locus YKL009W, strain mrt4, active compounds read low 0.987 | S. cerevisiae deletion strains, locus YKL068W, active compounds read low 0.988 | S. cerevisiae deletion strains, locus YKL085W, strain MDH1 (second series), active compounds read low 1.01 | S. cerevisiae deletion strains, locus YKL085W, strain MDH1, active compounds read low 1.01 | S. cerevisiae deletion strains, locus YKL190W, strain CNB1, active compounds read low 1.02 | S. cerevisiae deletion strains, locus YKR001C, strain vps1, active compounds read low 0.999 | S. cerevisiae deletion strains, locus YLR039C, strain RIC1, active compounds read low 1.1 | S. cerevisiae deletion strains, locus YLR058C, strain SHM2, active compounds read low 1.01 | S. cerevisiae deletion strains, locus YLR102C, strain apc9, active compounds read low 0.998 | S. cerevisiae deletion strains, locus YLR262C, strain YPT6, active compounds read low 1.07 | S. cerevisiae deletion strains, locus YLR268W, strain sec22, active compounds read low 0.996 | S. cerevisiae deletion strains, locus YLR330W, strain CHS5, active compounds read low 1.02 | S. cerevisiae deletion strains, locus YLR342W, strain FKS1 (second series), active compounds read low 1.05 | S. cerevisiae deletion strains, locus YLR371W, strain rom2, active compounds read low 0.996 | S. cerevisiae deletion strains, locus YLR418C, strain cdc73, active compounds read low 1 | S. cerevisiae deletion strains, locus YML016C, strain PPZ1, active compounds read low 1.02 | S. cerevisiae deletion strains, locus YML032C, strain rad52, active compounds read low 0.961 | S. cerevisiae deletion strains, locus YML124C, strain tub3, active compounds read low 0.99 | S. cerevisiae deletion strains, locus YMR078C, strain ctf18, active compounds read low 0.995 | S. cerevisiae deletion strains, locus YMR223W, strain ubp8, active compounds read low 0.998 | [9] 1.02 | [10] 1.01 | S. cerevisiae deletion strains, locus YNL067W, strain RPL9B, active compounds read low 1.01 | S. cerevisiae deletion strains, locus YNL128W, strain TEP1, active compounds read low 1.05 | [11] 1.02 | S. cerevisiae deletion strains, locus YNL233W, strain BNI4, active compounds read low 1.01 | S. cerevisiae deletion strains, locus YNL250W, strain rad50, active compounds read low 0.984 | S. cerevisiae deletion strains, locus YNL271C, strain bni1, active compounds read low 1 | S. cerevisiae deletion strains, locus YNL298W, strain CLA4, active compounds read low 0.997 | S. cerevisiae deletion strains, locus YNL307C, strain MCK1, active compounds read low 1 | [15] 1.01 | S. cerevisiae deletion strains, locus YNR052C, strain pop2, active compounds read low 0.993 | S. cerevisiae deletion strains, locus YOL006C, strain TOP1, active compounds read low 1.18 | S. cerevisiae deletion strains, locus YOL012C, strain htz1 1.11 | S. cerevisiae deletion strains, locus YOL147C, strain pex11, active compounds read low 0.995 | S. cerevisiae deletion strains, locus YOR061W, strain CKA2, active compounds read low 1.02 | S. cerevisiae deletion strains, locus YOR136W, strain idh2, active compounds read low 0.997 | S. cerevisiae deletion strains, locus YOR144C, strain elg1, active compounds read low 0.984 | S. cerevisiae deletion strains, locus YOR184W, strain ser1, active compounds read low 1.02 | S. cerevisiae deletion strains, locus YOR316C, strain cot1, active compounds read low 1 | [17] 1.05 | S. cerevisiae deletion strains, locus YPR119W, strain clb2, active compounds read low 0.988 | S. cerevisiae deletion strains, locus YPR141C, strain kar3, active compounds read low 0.997 | S. cerevisiae deletion strains, locus YPR163C, strain tif3, active compounds read low 0.997 | S. cerevisiae deletion strains, locus YPR167C, strain met16, active compounds read low 0.997 | S. cerevisiae deletion strains, strain wtn01, active compounds read low 0.999 | S. cerevisiae strains, strain wild type, active compounds read low 1.01
active: S. cerevisiae deletion strains, locus YJR043C, strain POL32, active compounds read low 1.17 [resistant] | S. cerevisiae deletion strains, locus YOR069W, strain VPS5, active compounds read low 1.11 [resistant]
